# Compounds without any hit were thinned out: in the full panel of roughly 83,000, 20% have a hit.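 Activity criterion: percent growth below 10, measured after cells in 96-well plates were exposed to a single compound concentration for 48 hours.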 Activity calls are given as the source filed them.
# Test system: HL-60(TB) leukemia
# Assay: NCI-60 one-dose screen, 48 h (100 = growth as untreated, 0 = no growth, -100 = all killed)
# Conditions: 10 µM unless noted
row,SMILES,growth
1,FC(F)(F)c1cc(-c2nnc3n2N=C(N2CCCC2)CS3)cc(C(F)(F)F)c1,113% (inactive)
2,CCN(CC)c1ccc(C2CC(c3cc(OC)c(OC)c(OC)c3)=NN2)cc1 (centres undefined),-35.1% (active)
3,COc1ccc(C/C(C)=C(/c2ccc(OCCN(C)C)cc2)c2ccc(OC(=O)NCc3ccccc3)cc2)cc1,45.1% (inactive)
4,Clc1ccc2c(Nc3ccc4oc(NCCN5CCCC5)nc4c3)ccnc2c1,72.3% (inactive)
5,CC(=O)CC(=O)c1ccccc1.[Cu+2],67.2% (inactive)
6,CCC(CO)Nc1nc2ccc(Cl)cc2c2ccccc12 (centres undefined),25% (inactive)
7,CCOC(=O)C1=C(c2ccccc2)N=C2SC=C(c3cccc([N+](=O)[O-])c3)N2C1c1ccc(O)cc1 (centres undefined),107% (inactive)
8,Cc1ccc(S(=O)(=O)c2ccc3[nH]c(=O)[nH]c(=O)c3c2)cc1,89.3% (inactive)
9,O=C(/C(=C/c1ccc([N+](=O)[O-])cc1)SCc1ccccc1)c1ccc(Cl)cc1,74.4% (inactive)
10,COc1ccc(/C=C2/CCc3cc4ccc(OC)cc4[o+]c32)c(O)c1,60.8% (inactive)
11,CN1CCN(CC(=O)Nc2cccc(-n3cc(-c4ccncc4)c(-c4ccc(Cl)c(O)c4)n3)c2)CC1,5.27% (active)
12,O=C(Nc1ccc(Cl)cc1)c1cc(-c2ccc(Cl)cc2)c2sc(=O)[nH]c2n1,-53.7% (active)
13,CC(Br)c1nc2ccccc2cc1C(N)=O (centres undefined),104% (inactive)
14,CC(=O)[C@@]1(O)[C@H](C)C[C@H]2[C@@H]3C=C(C)C4=Cc5c(cnn5-c5ccccc5)C[C@]4(C)[C@H]3[C@@H](O)C[C@@]21C,-16% (active)
15,N#CC(=S)Nc1ccc(Cl)c(Cl)c1,8.99% (active)
16,CCOC(=O)c1c(-c2cc(OC)c(OC)c(OC)c2)csc1N,96.3% (inactive)
17,O=c1c(-c2nc3ccccc3[nH]2)cc2ccccc2n1Cc1cn(Cc2ccccc2Cl)nn1,67.4% (inactive)
18,O=c1[nH]ccc2nc(N3CCC(O)CC3)nc(Nc3cccc(C(F)(F)F)c3)c12,29.6% (inactive)
19,COc1cc2c(cc1C)NC(=O)/C2=C\c1c[nH]c2ccccc12,47.5% (inactive)
20,Cc1ccc(C(CN(C)C)C(=O)c2ccccc2)cc1 (centres undefined),-31.3% (active)

row,SMILES,growth
1,CCCCCn1sc(=O)n(Cc2ccc(CNC(=O)OCc3ccc4c(Cl)cc(Cl)c(O)c4n3)cc2)c1=O,63.5% (inactive)
2,CCCCCCCC/C=C\CCCCCCCCOc1ccc(CC(=O)NCC[N+](C)(C)C)cc1,-35.7% (active)
3,O=C1/C(=C\c2ccc(F)cc2)CN(C(=O)c2ccccc2F)C/C1=C\c1ccc(F)cc1,-4.26% (active)
4,CCCCN(CCCC)CCC(O)c1cc2ccc(C(F)(F)F)cc2c2cc(C(F)(F)F)ccc12 (centres undefined),49.8% (inactive)
5,CCCCCCCCOC(=O)c1ccccn1,119% (inactive)
6,CN1CCN(Cc2ccc(NC(=O)c3[nH]ncc3Nc3ncnc4c3CCC4)cc2)CC1,-22.1% (active)
7,CCN(CC)CCNc1ccc(CO)c2oc3cc(Cl)ccc3c(=O)c12,111% (inactive)
8,CC1CCCC(CC(N)=O)CC1 (centres undefined),90.5% (inactive)
9,C=CC(=O)N[C@@H](/C=C/C(=O)OCC)Cc1ccc(-c2cc(Cl)cc(Cl)c2)cc1,-27.4% (active)
10,O=C(c1ccccc1)N(C(=O)c1ccccc1)N1CCCC1,120% (inactive)
11,Cc1nn(-c2ccccc2)c2nc(Cl)c(C=O)c(-c3ccccc3)c12,95.8% (inactive)
12,CCOC(=O)c1sc2nc(-c3cc4ccccc4o3)cc(-c3ccc(Cl)cc3)c2c1N,108% (inactive)
13,O=[N+]([O-])c1cccc2nsnc12,104% (inactive)
14,O=C1/C(=C/c2cccc([N+](=O)[O-])c2)COc2ccc(O)cc21,15.3% (inactive)
15,CC1(C)C(=O)/C(=C\c2ccco2)C[C@]2(C)[C@H]3CC=C4[C@@H]5C[C@](C)(C(=O)O)CC[C@]5(C)CC[C@@]4(C)[C@]3(C)CC[C@@H]12,-21.1% [100 µM] (active)
16,COc1ccc(Nc2ncc(Br)c(NCCCNC(=O)c3cccs3)n2)cc1,17.7% (inactive)
17,COc1cc(C2CC(=O)Nc3n[nH]c(-c4ccccc4)c32)cc(OC)c1OC (centres undefined),39.1% (inactive)
18,CCOC(=O)C1CCc2c(ccc3ccccc23)N1CCC#N (centres undefined),110% (inactive)
19,c1c[nH]c(CNC2CCCCC2)c1,263% (inactive)

# From PubChem BioAssay (NCI)
